# Legend:
# [1] = biological target: T1, Ephrin type-B receptor 2 (Homo sapiens) (UniProt P29323); settings: at 1 µM
# T1 sequence (whole entry): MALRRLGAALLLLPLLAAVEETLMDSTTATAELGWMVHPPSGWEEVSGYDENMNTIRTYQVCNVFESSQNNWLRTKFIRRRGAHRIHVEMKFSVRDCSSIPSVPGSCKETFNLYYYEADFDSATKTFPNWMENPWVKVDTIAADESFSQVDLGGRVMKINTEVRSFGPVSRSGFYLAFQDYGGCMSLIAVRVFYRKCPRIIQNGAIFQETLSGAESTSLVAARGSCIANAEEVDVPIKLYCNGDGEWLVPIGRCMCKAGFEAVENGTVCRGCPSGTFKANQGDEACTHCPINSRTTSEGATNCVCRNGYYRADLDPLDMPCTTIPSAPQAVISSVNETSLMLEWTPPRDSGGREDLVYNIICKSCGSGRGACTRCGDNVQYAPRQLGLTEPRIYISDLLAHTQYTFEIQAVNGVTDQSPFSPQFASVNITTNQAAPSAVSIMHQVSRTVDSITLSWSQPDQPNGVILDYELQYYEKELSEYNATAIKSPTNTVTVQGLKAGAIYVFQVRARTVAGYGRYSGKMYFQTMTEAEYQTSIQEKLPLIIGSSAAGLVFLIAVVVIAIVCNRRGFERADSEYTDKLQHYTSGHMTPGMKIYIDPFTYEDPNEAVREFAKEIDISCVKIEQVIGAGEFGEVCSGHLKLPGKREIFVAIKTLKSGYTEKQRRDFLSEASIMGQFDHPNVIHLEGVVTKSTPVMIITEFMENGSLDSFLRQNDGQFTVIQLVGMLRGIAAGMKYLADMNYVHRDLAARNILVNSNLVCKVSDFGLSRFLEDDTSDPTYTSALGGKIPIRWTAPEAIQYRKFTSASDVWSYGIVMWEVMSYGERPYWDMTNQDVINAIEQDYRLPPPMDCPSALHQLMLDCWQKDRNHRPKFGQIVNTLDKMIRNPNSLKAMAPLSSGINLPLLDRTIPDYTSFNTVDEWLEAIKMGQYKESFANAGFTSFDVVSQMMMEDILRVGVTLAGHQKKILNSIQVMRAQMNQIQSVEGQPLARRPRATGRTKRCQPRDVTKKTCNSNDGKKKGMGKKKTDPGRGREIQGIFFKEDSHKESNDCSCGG
# [2] = biological target: T2, Ephrin type-B receptor 3 (Homo sapiens) (UniProt P54753); settings: at 0.1 µM
# T2 sequence (whole entry): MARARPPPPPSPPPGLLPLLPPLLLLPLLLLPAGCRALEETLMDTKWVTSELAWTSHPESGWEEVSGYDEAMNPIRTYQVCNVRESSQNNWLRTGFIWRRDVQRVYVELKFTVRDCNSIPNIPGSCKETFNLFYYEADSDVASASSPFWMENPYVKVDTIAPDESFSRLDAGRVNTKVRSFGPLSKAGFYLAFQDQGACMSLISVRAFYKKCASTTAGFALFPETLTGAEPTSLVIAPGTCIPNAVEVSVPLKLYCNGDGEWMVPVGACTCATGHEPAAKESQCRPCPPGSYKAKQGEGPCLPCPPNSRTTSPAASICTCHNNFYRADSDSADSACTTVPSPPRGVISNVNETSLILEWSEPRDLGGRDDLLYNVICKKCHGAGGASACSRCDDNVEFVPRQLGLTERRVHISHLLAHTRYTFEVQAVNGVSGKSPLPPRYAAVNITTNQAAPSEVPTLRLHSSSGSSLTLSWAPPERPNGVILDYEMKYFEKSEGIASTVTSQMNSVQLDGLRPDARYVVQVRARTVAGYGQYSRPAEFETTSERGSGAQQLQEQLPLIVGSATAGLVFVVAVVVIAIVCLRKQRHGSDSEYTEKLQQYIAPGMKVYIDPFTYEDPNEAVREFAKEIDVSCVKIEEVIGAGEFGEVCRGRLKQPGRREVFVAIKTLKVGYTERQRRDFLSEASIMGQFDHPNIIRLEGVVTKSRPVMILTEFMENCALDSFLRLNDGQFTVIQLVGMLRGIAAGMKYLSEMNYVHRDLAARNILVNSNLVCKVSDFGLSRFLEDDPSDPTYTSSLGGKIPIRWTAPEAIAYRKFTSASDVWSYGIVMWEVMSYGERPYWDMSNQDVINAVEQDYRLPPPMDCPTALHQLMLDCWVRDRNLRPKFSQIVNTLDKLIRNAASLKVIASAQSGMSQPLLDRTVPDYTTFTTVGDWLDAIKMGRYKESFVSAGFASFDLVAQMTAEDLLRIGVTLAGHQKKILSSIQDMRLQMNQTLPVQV
# [3] = biological target: T2, Ephrin type-B receptor 3 (Homo sapiens); settings: at 1 µM
# [4] = biological target: T3, Ephrin type-B receptor 4 (Homo sapiens) (UniProt P54760); settings: at 0.1 µM
# T3 sequence (whole entry): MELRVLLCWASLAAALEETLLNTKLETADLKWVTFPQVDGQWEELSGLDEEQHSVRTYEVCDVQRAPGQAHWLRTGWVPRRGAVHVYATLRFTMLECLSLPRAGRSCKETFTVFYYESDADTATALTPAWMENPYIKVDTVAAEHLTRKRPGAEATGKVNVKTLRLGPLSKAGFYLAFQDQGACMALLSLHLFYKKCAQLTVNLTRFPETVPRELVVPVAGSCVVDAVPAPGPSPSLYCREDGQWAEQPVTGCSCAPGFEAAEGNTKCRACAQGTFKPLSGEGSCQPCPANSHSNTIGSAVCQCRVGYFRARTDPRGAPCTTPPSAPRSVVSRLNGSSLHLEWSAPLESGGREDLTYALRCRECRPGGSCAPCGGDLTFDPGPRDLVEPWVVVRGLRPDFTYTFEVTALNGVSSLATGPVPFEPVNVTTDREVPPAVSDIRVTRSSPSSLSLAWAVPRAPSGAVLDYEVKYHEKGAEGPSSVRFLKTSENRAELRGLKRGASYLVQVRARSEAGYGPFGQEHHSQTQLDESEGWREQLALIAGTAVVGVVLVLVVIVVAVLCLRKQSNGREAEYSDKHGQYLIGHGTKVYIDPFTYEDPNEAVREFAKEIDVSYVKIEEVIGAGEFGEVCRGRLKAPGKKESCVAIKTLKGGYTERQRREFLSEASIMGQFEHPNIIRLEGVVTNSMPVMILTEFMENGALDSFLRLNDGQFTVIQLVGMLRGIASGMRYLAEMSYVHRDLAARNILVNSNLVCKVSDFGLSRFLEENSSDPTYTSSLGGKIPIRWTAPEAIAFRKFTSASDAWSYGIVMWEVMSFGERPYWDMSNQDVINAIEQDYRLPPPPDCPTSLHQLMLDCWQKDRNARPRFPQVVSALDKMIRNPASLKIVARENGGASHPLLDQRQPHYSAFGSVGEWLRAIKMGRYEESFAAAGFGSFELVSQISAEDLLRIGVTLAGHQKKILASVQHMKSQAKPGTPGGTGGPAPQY
# [5] = biological target: T3, Ephrin type-B receptor 4 (Homo sapiens); settings: at 1 µM
# [6] = biological target: Receptor tyrosine-protein kinase erbB-2 (Homo sapiens) (UniProt P04626); settings: at 0.1 µM
# Chain of Receptor tyrosine-protein kinase erbB-2 (Homo sapiens) (P04626 whole entry): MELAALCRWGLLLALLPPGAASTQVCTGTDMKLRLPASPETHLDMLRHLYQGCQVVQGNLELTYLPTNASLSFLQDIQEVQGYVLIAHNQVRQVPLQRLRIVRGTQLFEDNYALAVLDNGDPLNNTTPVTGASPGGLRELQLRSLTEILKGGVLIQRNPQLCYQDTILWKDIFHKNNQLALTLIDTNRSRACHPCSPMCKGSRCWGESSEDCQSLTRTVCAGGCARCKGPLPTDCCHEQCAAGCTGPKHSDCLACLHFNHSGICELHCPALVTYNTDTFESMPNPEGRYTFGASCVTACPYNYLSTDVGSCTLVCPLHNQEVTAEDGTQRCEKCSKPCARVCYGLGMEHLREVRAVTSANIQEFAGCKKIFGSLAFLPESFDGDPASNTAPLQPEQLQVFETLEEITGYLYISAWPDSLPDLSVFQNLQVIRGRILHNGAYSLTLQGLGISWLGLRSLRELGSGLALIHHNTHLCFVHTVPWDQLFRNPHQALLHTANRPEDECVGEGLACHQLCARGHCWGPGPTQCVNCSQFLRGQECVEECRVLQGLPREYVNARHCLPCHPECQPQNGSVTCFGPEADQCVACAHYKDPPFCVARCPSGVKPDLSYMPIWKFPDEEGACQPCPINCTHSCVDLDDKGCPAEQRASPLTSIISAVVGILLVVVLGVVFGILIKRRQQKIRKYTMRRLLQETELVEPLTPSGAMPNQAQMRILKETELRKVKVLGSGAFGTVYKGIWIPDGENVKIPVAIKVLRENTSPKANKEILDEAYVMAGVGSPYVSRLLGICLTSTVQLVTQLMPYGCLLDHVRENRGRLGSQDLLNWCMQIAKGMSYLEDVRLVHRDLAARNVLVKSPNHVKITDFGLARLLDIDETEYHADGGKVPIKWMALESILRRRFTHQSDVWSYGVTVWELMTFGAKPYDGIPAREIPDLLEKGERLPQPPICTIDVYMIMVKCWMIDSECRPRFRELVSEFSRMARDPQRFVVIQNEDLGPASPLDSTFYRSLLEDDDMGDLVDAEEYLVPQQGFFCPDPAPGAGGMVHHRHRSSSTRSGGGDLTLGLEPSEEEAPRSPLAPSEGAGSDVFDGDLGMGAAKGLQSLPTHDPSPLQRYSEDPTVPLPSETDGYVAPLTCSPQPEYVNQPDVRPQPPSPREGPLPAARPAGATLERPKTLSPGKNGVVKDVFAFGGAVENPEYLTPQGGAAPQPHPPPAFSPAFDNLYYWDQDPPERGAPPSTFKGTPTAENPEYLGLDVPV
# [7] = biological target: Receptor tyrosine-protein kinase erbB-2 (Homo sapiens) (UniProt P04626); settings: at 1 µM
# [8] = biological target: Receptor tyrosine-protein kinase erbB-4 (Homo sapiens) (UniProt Q15303); settings: at 0.1 µM
# [9] = biological target: Receptor tyrosine-protein kinase erbB-4 (Homo sapiens) (UniProt Q15303); settings: at 1 µM
# [10] = biological target: Tyrosine-protein kinase Fer (Homo sapiens) (UniProt P16591); settings: at 0.1 µM
# Chain of Tyrosine-protein kinase Fer (Homo sapiens) (P16591 whole entry, looked up): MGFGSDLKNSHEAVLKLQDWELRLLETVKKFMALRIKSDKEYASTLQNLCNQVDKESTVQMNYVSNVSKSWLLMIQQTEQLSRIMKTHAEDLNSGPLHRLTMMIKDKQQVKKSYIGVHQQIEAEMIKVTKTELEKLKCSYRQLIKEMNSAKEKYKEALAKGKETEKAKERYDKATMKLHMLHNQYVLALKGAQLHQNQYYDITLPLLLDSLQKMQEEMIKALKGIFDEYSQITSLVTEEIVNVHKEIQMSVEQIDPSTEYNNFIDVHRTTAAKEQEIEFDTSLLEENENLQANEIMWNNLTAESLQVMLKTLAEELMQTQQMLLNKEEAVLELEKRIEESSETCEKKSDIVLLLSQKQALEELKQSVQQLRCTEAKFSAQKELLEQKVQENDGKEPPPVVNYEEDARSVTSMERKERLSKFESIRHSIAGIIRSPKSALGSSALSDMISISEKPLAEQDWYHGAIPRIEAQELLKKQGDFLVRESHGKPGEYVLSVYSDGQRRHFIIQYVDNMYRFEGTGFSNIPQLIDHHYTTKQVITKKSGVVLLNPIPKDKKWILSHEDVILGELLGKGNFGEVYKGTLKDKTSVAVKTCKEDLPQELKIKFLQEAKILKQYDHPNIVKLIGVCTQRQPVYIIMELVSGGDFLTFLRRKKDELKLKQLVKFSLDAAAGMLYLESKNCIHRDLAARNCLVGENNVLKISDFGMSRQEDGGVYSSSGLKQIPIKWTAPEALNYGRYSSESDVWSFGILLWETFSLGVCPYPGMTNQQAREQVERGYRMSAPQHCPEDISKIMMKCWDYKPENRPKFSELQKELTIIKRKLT
# [11] = biological target: Tyrosine-protein kinase Fer (Homo sapiens) (UniProt P16591); settings: at 1 µM
# [12] = biological target: Tyrosine-protein kinase Fes/Fps (Homo sapiens) (UniProt P07332); settings: at 0.1 µM
# Chain of Tyrosine-protein kinase Fes/Fps (Homo sapiens) (P07332 whole entry): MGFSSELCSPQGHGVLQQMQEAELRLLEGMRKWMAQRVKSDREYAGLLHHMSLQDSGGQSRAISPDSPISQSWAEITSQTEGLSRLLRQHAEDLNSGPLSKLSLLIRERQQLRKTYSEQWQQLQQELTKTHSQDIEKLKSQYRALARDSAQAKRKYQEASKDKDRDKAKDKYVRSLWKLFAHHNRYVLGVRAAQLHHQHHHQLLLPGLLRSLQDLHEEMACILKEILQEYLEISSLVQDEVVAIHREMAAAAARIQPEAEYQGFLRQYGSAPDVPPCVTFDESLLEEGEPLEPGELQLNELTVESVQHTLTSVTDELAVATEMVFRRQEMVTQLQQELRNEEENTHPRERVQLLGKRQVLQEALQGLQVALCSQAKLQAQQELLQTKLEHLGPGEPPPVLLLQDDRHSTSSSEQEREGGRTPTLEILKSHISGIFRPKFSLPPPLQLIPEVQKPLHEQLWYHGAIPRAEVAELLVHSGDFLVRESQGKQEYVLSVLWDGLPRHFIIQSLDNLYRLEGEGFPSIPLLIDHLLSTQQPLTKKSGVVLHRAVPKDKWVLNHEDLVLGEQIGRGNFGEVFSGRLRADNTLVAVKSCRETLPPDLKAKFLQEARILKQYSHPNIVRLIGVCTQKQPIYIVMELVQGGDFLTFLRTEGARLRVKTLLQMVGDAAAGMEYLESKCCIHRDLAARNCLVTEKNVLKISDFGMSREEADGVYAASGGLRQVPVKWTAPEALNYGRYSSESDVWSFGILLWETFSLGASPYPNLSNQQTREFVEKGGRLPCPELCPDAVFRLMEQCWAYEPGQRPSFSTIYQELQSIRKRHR
# [13] = biological target: Tyrosine-protein kinase Fes/Fps (Homo sapiens) (UniProt P07332); settings: at 1 µM
# [14] = biological target: Fibroblast growth factor receptor 1 (Homo sapiens) (UniProt P11362); settings: at 0.1 µM
# [15] = biological target: Fibroblast growth factor receptor 1 (Homo sapiens) (UniProt P11362); settings: at 1 µM
# [16] = biological target: Fibroblast growth factor receptor 2 (Homo sapiens) (UniProt P21802); settings: at 0.1 µM
# [17] = biological target: Fibroblast growth factor receptor 2 (Homo sapiens) (UniProt P21802); settings: at 1 µM
# [18] = biological target: Fibroblast growth factor receptor 3 (Homo sapiens) (UniProt P22607); settings: at 0.1 µM
# Chain of Fibroblast growth factor receptor 3 (Homo sapiens) (P22607 23-806 limits assumed): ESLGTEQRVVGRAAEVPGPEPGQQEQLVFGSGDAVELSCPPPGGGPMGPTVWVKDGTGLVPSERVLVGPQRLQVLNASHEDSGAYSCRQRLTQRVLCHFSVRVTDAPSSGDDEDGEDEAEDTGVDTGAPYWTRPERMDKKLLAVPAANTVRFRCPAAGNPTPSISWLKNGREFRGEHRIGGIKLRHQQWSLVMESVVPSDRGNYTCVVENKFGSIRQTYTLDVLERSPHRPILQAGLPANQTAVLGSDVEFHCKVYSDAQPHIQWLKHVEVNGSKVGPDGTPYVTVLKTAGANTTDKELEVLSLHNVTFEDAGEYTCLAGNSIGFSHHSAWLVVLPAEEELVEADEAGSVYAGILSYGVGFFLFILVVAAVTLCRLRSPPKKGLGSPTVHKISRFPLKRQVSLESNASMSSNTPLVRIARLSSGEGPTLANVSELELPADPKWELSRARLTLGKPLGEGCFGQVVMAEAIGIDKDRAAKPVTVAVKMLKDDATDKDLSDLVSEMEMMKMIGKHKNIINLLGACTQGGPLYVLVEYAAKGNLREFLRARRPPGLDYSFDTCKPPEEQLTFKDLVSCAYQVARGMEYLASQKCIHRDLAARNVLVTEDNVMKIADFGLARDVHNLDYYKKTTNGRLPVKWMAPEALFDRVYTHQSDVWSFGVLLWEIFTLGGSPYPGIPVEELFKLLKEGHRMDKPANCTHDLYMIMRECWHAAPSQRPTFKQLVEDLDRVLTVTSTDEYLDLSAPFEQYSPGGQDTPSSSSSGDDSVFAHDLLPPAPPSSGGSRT
# [19] = biological target: Fibroblast growth factor receptor 3 (Homo sapiens) (UniProt P22607); settings: at 1 µM
# [20] = biological target: Fibroblast growth factor receptor 4 (Homo sapiens) (UniProt P22455); settings: at 0.1 µM;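 also: values are mean percent inhibition of FGFR4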
# Chain of Fibroblast growth factor receptor 4 (Homo sapiens) (P22455 22-802 limits assumed): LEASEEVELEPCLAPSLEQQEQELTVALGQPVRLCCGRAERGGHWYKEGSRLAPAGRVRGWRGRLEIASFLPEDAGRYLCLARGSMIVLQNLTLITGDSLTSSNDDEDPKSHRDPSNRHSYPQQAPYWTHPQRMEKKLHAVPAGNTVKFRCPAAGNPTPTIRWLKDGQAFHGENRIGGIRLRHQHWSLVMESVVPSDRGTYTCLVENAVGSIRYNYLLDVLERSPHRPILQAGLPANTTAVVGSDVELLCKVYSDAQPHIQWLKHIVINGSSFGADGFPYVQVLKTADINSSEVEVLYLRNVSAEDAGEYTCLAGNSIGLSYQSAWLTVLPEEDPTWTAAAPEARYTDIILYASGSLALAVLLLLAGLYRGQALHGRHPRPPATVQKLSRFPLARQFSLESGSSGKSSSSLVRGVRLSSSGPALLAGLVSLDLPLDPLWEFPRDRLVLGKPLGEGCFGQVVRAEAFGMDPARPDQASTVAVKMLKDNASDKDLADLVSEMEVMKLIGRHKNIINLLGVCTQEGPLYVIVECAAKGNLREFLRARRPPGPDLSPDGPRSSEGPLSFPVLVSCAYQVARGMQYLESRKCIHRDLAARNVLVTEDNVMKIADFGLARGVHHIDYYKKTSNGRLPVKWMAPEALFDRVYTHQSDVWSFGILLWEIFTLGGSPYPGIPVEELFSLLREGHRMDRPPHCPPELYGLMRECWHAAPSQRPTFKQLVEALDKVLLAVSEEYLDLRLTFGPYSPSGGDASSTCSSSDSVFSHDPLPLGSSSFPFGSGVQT
Compound,inhibition [1],inhibition [2],inhibition [3],inhibition [4],inhibition [5],inhibition [6],inhibition [7],inhibition [8],inhibition [9],inhibition [10],inhibition [11],inhibition [12],inhibition [13],inhibition [14],inhibition [15],inhibition [16],inhibition [17],inhibition [18],inhibition [19],inhibition [20]
c1cnn2ncc(-c3ccnc(Nc4ccc5c(c4)OCCO5)n3)c2c1,29.4%,3.36%,6.8%,3.69%,12.5%,1.94%,2.67%,8.29%,12.4%,10.7%,43.7%,10.5%,48%,5.77%,5.22%,6.35%,15.9%,6.39%,15.7%,-0.77%
COc1cc2ncn(-c3cc(O[C@H](C)c4ccccc4Cl)c(C(N)=O)s3)c2cc1OC,21.9%,3.78%,5.92%,4.27%,7.03%,2.23%,7.82%,7.95%,14%,4.62%,16.7%,3.81%,5.11%,4.42%,29.4%,12.3%,44.9%,9.47%,–,3.73%
Nc1ncnc2occ(-c3ccc(NC(=O)Nc4cccc(C(F)(F)F)c4)cc3)c12,78.2%,19.6%,68.2%,31.2%,84.4%,-0.01%,3.75%,8.79%,15.2%,2.94%,33.6%,3.8%,4.91%,8.01%,38.2%,15.8%,52.5%,7.97%,34.4%,-1%
Cc1nn(C)c2cc(N(C)c3ccnc(Nc4cccc(S(N)(=O)=O)c4)n3)ccc12,37.8%,5.14%,4.43%,7.86%,39.6%,3.03%,10.1%,11%,29.3%,4.27%,35.8%,2.04%,6.14%,-0.21%,–,5.4%,20.7%,3.96%,11.4%,-9.61%
COc1ccc(-c2ccncc2)cc1C(N)=O,8.22%,3.97%,3.63%,1%,2.03%,1.06%,2.95%,6.21%,12.3%,4.03%,3.22%,2.97%,3.83%,4.37%,8.58%,7.42%,8.69%,7.66%,7.43%,2.74%
[O-][S+]1CCN(Cc2ccc(-c3ccc4ncnc(Nc5ccc(OCc6ccccc6)c(F)c5)c4c3)o2)CC1,-0.23%,3.15%,1.61%,0.35%,2.22%,20.4%,75.1%,68.7%,88.7%,3.77%,6.08%,1.91%,3.4%,2.71%,-2.34%,1.34%,3.9%,3.41%,2.82%,0.38%
COc1ccc(-c2coc3ncnc(N)c23)cc1,7.88%,6.18%,5.65%,2.3%,3.43%,0.31%,-4.24%,9.06%,15.5%,6.86%,2.33%,4.28%,5.04%,3.15%,9.2%,3.85%,10.1%,6.98%,6.72%,-5.79%
CCn1c(-c2nonc2N)nc2cnc(Oc3cccc(NC(=O)c4ccc(OCCN5CCOCC5)cc4)c3)cc21,6.97%,6.88%,5.06%,3.21%,3.05%,4.69%,2%,5.15%,10.4%,3.9%,2.2%,2.8%,2.83%,1.76%,5.99%,4.83%,3.45%,3.36%,1.9%,-4.45%
O=C1NC(=O)C(c2ccc(Cl)cc2)=C1Nc1ccc(Cl)c(C(=O)O)c1,1.8%,-6.22%,-1.9%,-0.68%,-1.57%,-2.94%,-3.13%,-7.86%,-9.87%,1.93%,1.58%,-3.1%,-3%,-0.91%,2.2%,-2.69%,2.13%,1.31%,2.66%,-0.4%
Nc1nc(-c2ccccn2)c(-c2ccc3ncccc3n2)s1,3.51%,2.99%,3.23%,2.74%,0.44%,1.34%,4.11%,7.11%,8.52%,0.93%,6.59%,2.12%,3.07%,7%,5.84%,3.92%,7.02%,5.15%,4.97%,-1.61%
NS(=O)(=O)c1ccc(N/N=C2\C(=O)Nc3ccc(C(=O)NCCc4c[nH]cn4)cc32)cc1,16.2%,3.04%,0.13%,4.11%,6.29%,1.36%,1.09%,6.82%,7.51%,–,–,5.34%,8.37%,3.36%,12.1%,7.55%,11.5%,6.41%,7.55%,4.66%
